Compounds with a hit are over-represented: about 1.5% of the library has one in this group of screens.
Eya2 inh = qHTS Assay for Inhibitors of the Phosphatase Activity of Eya2. Potency, µM (titrated, usually from 76.9 µM), without a hit: top-dose activity, negative = inhibition, usual class: inhibitors. Protein phosphatase EYA2 (Homo sapiens), O00167. 330,000 tested, 0.006% active. AID 488837, 2010. recombinant Eya2, OMFP fluorescence dephosphorylation (OMFP is methylfluorescein phosphate); further: potency means the concentration at half of the fitted maximal effect
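Eya2 (0.2 uM) preincubated 10 min at ambient with compound, then OMFP substrate added at 50 uM; 10 min reaction in 50 mM HEPES pH 7.5, 50 mM NaCl, 5 uM MgCl2, 0.05% BSA, 1 mM DTT. Fluorescence read at Ex 485/Em 525 nm.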
CtBP-E1A inh = qHTS Assay for Inhibitors of the CtBP/E1A Interaction; CtBP / adenovirus E1A interaction (AlphaScreen); AlphaScreen GST-E1A/His-CtBP binding, 1536-well; active compounds read low; activity change, % (test concentration not listed); 340,000 tested, 0.49% active; AID 651724, 2012; in the data active means activity change below about -65%; inconclusive means mostly about -30% to -63%
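GST-E1A and His-tagged CtBP (125 nM each as 5X stock) were preincubated with pin-transferred compound for 2 h at 37 °C in the dark, then glutathione donor and nickel acceptor beads were added for 1 h before AlphaScreen reading.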
Six1-Eya2 blk = qHTS Assay for Inhibitors of the Six1/Eya2 Interaction; activity change, % (concentration not given with the values); 360,000 tested, 0.56% active; AlphaScreen GST-Six1/His-Eya2 binding, biochemical; active compounds read low; Homeobox protein SIX1 (Homo sapiens) + Protein phosphatase EYA2 (Homo sapiens), …; in the data active means activity change below about -65%; inconclusive means mostly about -30% to -63%
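AlphaScreen with GST-Six1 and His-Eya2 (5X mix: 250 nM and 500 nM), glutathione donor and nickel acceptor beads; buffer 50 mM Tris pH 8.0, 300 mM NaCl, 1 mM TCEP; 1 h at 37 C in the dark.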
GALK inh = qHTS Assay for Inhibitors of Human Galactokinase (GALK); P51570; 270,000 tested, 0.007% active; Purified GALK, Kinase-Glo residual ATP luminescence; Potency, µM (top dose mostly 57.5 µM), for the others: at the top dose activity change, negative = inhibition, hits mostly inhibitors; further: potency means the concentration at half of the fitted maximal effect
Target sequence (P51570 whole entry, looked up): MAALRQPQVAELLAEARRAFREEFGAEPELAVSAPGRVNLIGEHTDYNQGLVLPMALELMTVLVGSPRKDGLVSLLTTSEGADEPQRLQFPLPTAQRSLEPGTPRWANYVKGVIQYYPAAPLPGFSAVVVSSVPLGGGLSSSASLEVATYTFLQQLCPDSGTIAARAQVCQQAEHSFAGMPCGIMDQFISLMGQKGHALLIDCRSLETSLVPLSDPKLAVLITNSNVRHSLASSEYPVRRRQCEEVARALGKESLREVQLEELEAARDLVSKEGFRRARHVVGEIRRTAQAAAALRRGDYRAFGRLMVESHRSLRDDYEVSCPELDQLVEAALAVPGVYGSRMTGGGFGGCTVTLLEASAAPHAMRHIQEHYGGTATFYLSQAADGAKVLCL
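Luminescence from leftover ATP (Ultra-Glo luciferase/luciferin) served as read-out after a 1 h room-temperature reaction of 5 nM GALK with 35 uM ATP and 100 uM galactose.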
TrxR1 inh = qHTS Assay for Inhibitors of Mammalian Selenoprotein Thioredoxin Reductase 1 (TrxR1): qHTS; 390,000 tested, 1% active; Thioredoxin reductase 1, cytoplasmic (Rattus norvegicus), O89049; recombinant rTrxR1, NADPH fluorescence consumption, selenite substrate; Potency, µM (top dose mostly 114 µM), inactives show at the highest dose activity change, negative = inhibition, actives largely listed as inhibitors; further: potency means the concentration at half of the fitted maximal effect; nearly all actives have a fitted effect of over 65% in size
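Rat TrxR1 (90 nM in the dispensed reagent) was pre-reduced with 400 uM NADPH for 5 min at room temperature, then incubated with compound for 15 min. After 400 uM selenite was added, NADPH fluorescence (Ex 340/Em 450 nm) was followed for 8 min.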
TrxR1 substrate = qHTS Assay for Substrates of Mammalian Selenoprotein Thioredoxin Reductase 1 (TrxR1): qHTS. AID 588456, 2011. 390,000 tested, 0.01% active. purified TrxR1 substrate turnover, NADPH consumption readout. Potency, µM (highest dose often 114 µM), without a hit: at the highest dose activity change, negative = substrate turnover; further: potency means the concentration at half of the fitted maximal effect; nearly all actives have a fitted effect of over 50% in size
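Rat TrxR1, dispensed at 90 nM, was prereduced with 400 uM NADPH (final) for 5 min at ~22 deg C, then incubated with compound 15 min before 400 uM selenite. A first-read NADPH fluorescence drop versus no-compound background flagged substrates.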
The depositor's hits bear a star; ? = inconclusive; · = no result shown; ! = a repeat was not active; [ ] = remark or other dose. Unless noted, the call rests on the fitted dose curve; in most records, active means well fitted curve in the direction sought with a large enough effect; inconclusive means small, poorly fitted or top-dose-only effect, or another doubt; inactive means no such curve, though single readings can be large; an effect the other way counts as inactive or inconclusive. On the % scale 0 is the no-effect control and ±100 the full control effect.

SMILES	Eya2 inh	CtBP-E1A inh	Six1-Eya2 blk	GALK inh	TrxR1 inh	TrxR1 substrate
COc1ccccc1CNC(=O)CCC1N=C2c3ccccc3N=C(SCc3cccc(Cl)c3)N2C1=O (centres undefined)	·	·	·	·	73%	21%
O=C(N/N=C/c1c(O)n(Cc2ccco2)c(=O)[nH]c1=O)c1ccccc1O	-2%	-89*	-87*	·	-15%	-8%
CN1C(=O)NC(=O)/C(=C/c2ccc([N+](=O)[O-])o2)C1=O	-3%	9	?	2%	?	-1%[57.1 µM]
C=C1CCN(C(Cc2ccccc2)C(=O)Nc2ccc(OC)cc2)S(=O)(=O)c2ccccc21 (centres undefined)	·	·	·	·	61%	1%
CC[N+](C)(C)c1cccc(O)c1	-9%	4	0	-2%	?	-3%[57.1 µM]
COc1ccc(-c2cc3nc(C)c(CCC(=O)N4CCN(c5cc(C)ccc5C)CC4)c(C)n3n2)c(OC)c1	·	·	·	·	41%	18%
N#CC(C#N)=Cc1ccc(O)c(O)c1	18%	5	-4	·	17µM*	4%[57.1 µM]
N[C@@H](Cn1cc(I)c(=O)[nH]c1=O)C(=O)O	·	·	·	·	-8%	·
O=C(CSc1ccc(-c2ccco2)nn1)Nc1ccccc1	0%	-16	-21	-2%	20µM*	7%[57.1 µM]
O=C(N/N=C/C1C(=O)NC(=S)N(c2ccccc2)C1=O)c1cc(Br)c(O)c(Br)c1 (centres undefined)	15%	-92*	-93*	6%	?	-6%[57.1 µM]
CCOc1ccc(N2C(=O)NC(=O)/C(=C/c3cnc(SC)nc3)C2=O)cc1	11%	-1	7	-2%	4µM*	-3%[57.1 µM]
CN(C)c1ccc(C=C2C(=O)NC(=S)NC2=O)cc1[N+](=O)[O-]	1%	-14	-15	-2%	4µM*	5%[57.1 µM]
COc1ccc(NC(=O)CN(C)C(=O)CSC(c2ccccc2)c2ccccc2)cc1	-13%	·	-3	·	15%	-9%
O=C1NC(=S)NC(=O)C1=Cc1ccc(Br)s1	11%	·	3	3%	4.5µM*	2%
CC1(C)N([O])C(c2ccc(C(=O)O)cc2)=[N+]([O-])C1(C)C	·	·	·	·	-3%	-10%
CCOC(=O)c1c(/N=C/C2C(=O)NC(=S)NC2=O)sc2c1CCC2	7%	0	-11	-1%	18µM*	-4%[57.1 µM]
CCOC(=O)C1=CC(=C2C(=O)N(CC)C(=S)N(CC)C2=O)c2ccccc2O1	14%	0	-8	-4%	40µM*	-10%
CN1C2CCC1CC(NC(=O)c1nn(C)c3ccccc13)C2 (centres undefined)	·	·	·	·	15%[57.1 µM]	·
Cc1ccc(N2C(=O)NC(=O)/C(=C\c3cnc(-c4ccccc4)nc3)C2=O)cc1	-5%	5	16	4%	3.5µM*	2%
O=C(CCN1CCN(c2ccccc2)CC1)c1ccc(Br)cc1	4%	·	-10	-6%	4µM*	4%
CCOc1ccc(CCNC(=O)c2cc3c(-c4ccc(OC)c(OC)c4)nn(C)c3s2)cc1OCC	·	·	·	·	75%	99%
O=C1NC(=O)N(c2cccc(Br)c2)C(=O)/C1=C/c1ccsc1	0%	10	-1	6%	45µM*	4%
CN1C(=O)NC(=O)/C(=C\c2ccc([N+](=O)[O-])o2)C1=O	15%	-1	?	1%	16µM*	-6%
Cc1oc(-c2ccccc2F)nc1CS(=O)CC(=O)N1CCC2(CC1)OCCO2 (centres undefined)	0%	-2	7	0%	?	8%
CCOc1ccc(-c2cn3c(n2)sc2cc(C(=O)N4CCCC(C)C4)ccc23)cc1 (centres undefined)	·	·	·	·	38%	20%
SMILES	Eya2 inh	CtBP-E1A inh	Six1-Eya2 blk	GALK inh	TrxR1 inh	TrxR1 substrate
N[C@@H](Cn1ccc(=O)c(O)c1)C(=O)O	4%	·	·	·	21%[57.1 µM]	12%[57.1 µM]
CC(=O)NC(Cc1ccc(N(CCCl)CCCl)cc1)C(=O)O (centres undefined)	9%	4	10	-4%	32µM*	9%[57.1 µM]
COC(=O)C1=C(c2ccc3ccccc3c2)C[C@@H]2CC[C@H]1N2C	8%	-29	29	·	30%[57.1 µM]	11%[57.1 µM]
O=C(O)CCCc1ccc(N(CCCl)CCCl)cc1	-2%	8	4	0%	50µM*	12%[57.1 µM]
Cc1ccc(N2C(=O)NC(=O)/C(=C/c3cnn(-c4ccc(C)cc4)c3)C2=O)cc1	7%	7	1	-4%	?	-2%
COc1ccc(OC)c(N2C(=O)NC(=O)/C(=C\c3ccc([N+](=O)[O-])s3)C2=O)c1	-24%	?	-67*	-1%	?	-9%[57.1 µM]
Cc1cccc(Oc2nc3c(C)cccn3c(=O)c2/C=C(\C#N)c2nc3ccccc3s2)c1	·	·	·	·	49%	16%
Cc1noc(C)c1C(=O)N1CCC2(CC1)Oc1ccc(F)cc1C(=O)C21CC(c2ccc(Cl)cc2)=NO1 (centres undefined)	-2%	-5	1	-2%	?	4%
CCOC(=O)c1c(/N=C/C2C(=O)NC(=S)NC2=O)sc(C)c1C	-17%	·	·	6%	·	·
O=C(CCN1CC2CCC(CC2)C1)c1cccs1	·	-2	6	·	0.45µM*	7%[11.4 µM]
CSc1ncc(/C=C2/C(=O)NC(=O)N(c3ccc(Cl)cc3)C2=O)cn1	-5%	0	0	-1%	6.3µM*	0%[57.1 µM]
O=C(Cc1ccc(N(CCCl)CCCl)cc1)NC(Cc1ccc(Cl)cc1)C(=O)O (centres undefined)	-14%	9	-2	-4%	40µM*	4%
N#CC1(c2ccccc2)CCN(C2CC(=O)N(c3ccc(F)cc3)C2=O)CC1 (centres undefined)	?	·	5	2%	13%	1%
COC(=O)C1=C(C(=O)OC)C2OC1c1cc3ccccc3cc12	·	11	-10	·	2.5µM*	1%
COc1cc(C=C2C(=O)NC(=O)NC2=O)ccc1O	-27%	·	2	-1%	?	1%[57.1 µM]
CN1C(=O)N(C)C(=O)C2(Sc3ccccc3C2=O)C1=O	-5%[15.4 µM]	0	-2	1%	28µM*	3%
CSc1nc(N)c(N=Nc2ccc([As](=O)(O)O)cc2)c(=O)[nH]1	?	4	-9	2%	4µM*	6%[57.1 µM]
O=C1NC(=S)NC(=O)C1=Cc1ccc(OCc2ccccc2)cc1	·	10	1	·	7.9µM*	3%

Screening results (PubChem BioAssay)
